We go through 28 molecules from PubChem BioAssay AID1851 (National Center for Advancing Translational Sciences (NCATS), 2009).

About 5,800 (36%) of roughly 16,000 compounds were called active. Another 23% or so got no clear call; they are omitted. The call rests on the fitted dose curve; in most records, active means well fitted curve in the direction sought with a large enough effect; inconclusive means small, poorly fitted or top-dose-only effect, or effect the other way; inactive means no such curve, though single readings can be large or run the other way. The list shows a part of the results.
On the % scale 0 is the no-effect control and ±100 the full control effect.

The experiment deals with Cytochrome P450 2C19 (Homo sapiens) (UniProt P33261). The experiment can be described thus: Cytochrome panel assay with activity outcomes. The conditions noted are these: recombinant CYP, pro-luciferin dealkylation, luminescence, p450-cyp2c19; series mostly up to 57.1 µM; activity, negative = inhibition: at the top concentration.
Cytochrome P450 2C19 (Homo sapiens), sequence (P33261 whole entry, looked up): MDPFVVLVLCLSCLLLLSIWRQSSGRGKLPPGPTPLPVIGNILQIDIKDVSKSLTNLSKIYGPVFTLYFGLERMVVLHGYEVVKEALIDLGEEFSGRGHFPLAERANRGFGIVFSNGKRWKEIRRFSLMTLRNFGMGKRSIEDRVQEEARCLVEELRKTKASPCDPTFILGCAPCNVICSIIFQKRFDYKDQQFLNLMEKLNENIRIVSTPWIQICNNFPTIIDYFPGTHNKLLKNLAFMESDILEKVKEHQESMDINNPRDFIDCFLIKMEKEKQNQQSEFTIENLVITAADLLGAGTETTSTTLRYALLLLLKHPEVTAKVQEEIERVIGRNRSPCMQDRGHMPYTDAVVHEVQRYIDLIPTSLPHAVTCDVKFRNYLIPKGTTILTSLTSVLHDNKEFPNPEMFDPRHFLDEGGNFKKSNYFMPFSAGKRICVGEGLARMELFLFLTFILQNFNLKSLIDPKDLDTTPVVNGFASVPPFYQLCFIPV
As to `O=C1[C@@H]2[C@H]3[C@H](O)[C@H](O)C/C(=N/OCc4ccccc4)[C@@H]3CC[C@H]2C(=O)N1c1ccc(F)cc1F`, the activity, negative = inhibition was -20.4% [at 11.4 µM] (inactive).
On to `CCCn1nc2cc(C(=O)NCCCCc3ccccc3)ccc2c1OCC`, for which the concentration at half-maximal activity (AC50) (usually the midpoint of the concentration-response curve, whichever way the signal moves) was 6.31 µM (active).
For `Cc1ccc2nc(SCc3nc4c(cnn4-c4ccccc4)c(=O)[nH]3)[nH]c2c1`, the AC50 was 4.47 µM (active).
Take `CCc1cccc2c(C=C(C#N)C#N)cn(CC(=O)N3CCCCC3)c12`: the “activity, negative = inhibition” value is 52.3% (inactive).
On the same count and under the same terms, with `O=S(=O)(c1ccccc1)N1CCC2(CCN(Cc3ccncc3)CC2)CC1` the figure was -22.9% (inactive); with `C#CCSc1n[nH]c(-c2ccco2)n1`, 0.772% [at 11.4 µM] (inactive); with `CS(=O)(=O)Nc1cccc(-c2ccc3ncnc(N4CCOCC4)c3c2)c1`, -21.5% (inactive).
Take `COc1ccc(/C=N/n2c(-c3cccs3)n[nH]c2=S)cc1`: the AC50 was 17.8 µM (active).
With `c1ccc(-c2ccc(C3=Nn4c(Cn5nnc6ccccc65)nnc4SC3)cc2)cc1`, the concentration at half-maximal activity (AC50) is 14.1 µM (active).
On the same count and under the same terms, with `O=C(CS(=O)c1cccc(Cl)c1)Nc1ccccc1Cl` (stereo not drawn) the figure was 2.51 µM (active).
Regarding `CCCCN(C)S(=O)(=O)c1ccc(C(=O)Nc2nnc(CSC)o2)cc1`, the “activity, negative = inhibition” value is -9.3% (inactive).
As to `O=C(Nc1cccc(Cl)c1)Nn1cnnc1`, the activity, negative = inhibition was 11.3% [at 11.4 µM] (inactive).
Same read-out and setting: with `O=[N+]([O-])c1ccc(Cl)c(-c2ccc(/C=N/c3c(-c4ccco4)nc4ccccn34)o2)c1` the figure was 8.08% (inactive); with `COc1ccc(-n2c(=O)cnc3cnc(OC)nc32)cc1`, 8.17% (inactive).
On to `Cc1ccc(C)c(-c2nn(-c3cc(N4CCN(CCO)CC4)ccc3[N+](=O)[O-])c(=O)c3ccccc23)c1`, for which the “activity, negative = inhibition” value was -101% (inactive).
In the case of `O=C(CS(=O)(=O)c1cccc(Cl)c1)Nc1ccccc1Cl`, the half-maximal activity concentration (AC50) is 2.51 µM (active).
Take `NC(N)=N/N=C\c1ccc(O)c(C(=O)O)c1`: the activity, negative = inhibition was 16.2% [at 11.4 µM] (inactive).
In the case of `Cc1ccc(C(=O)N2CCN(C3c4cccc5cccc(c45)C3NS(=O)(=O)c3ccccc3)CC2)cc1` (stereo not drawn), the AC50 is 3.16 µM (active).
The same measure, in the same setting: with `COC(=O)[C@@H]1CC[C@H](C)[C@@H](c2ccc(C)cc2)N1C(=O)c1ccc(/C=N\OC[C@@H](O)[C@H]2O[C@H]3OC(C)(C)O[C@H]3[C@@H]2O)cc1` the figure was 0.631 µM (active); with `COc1cccc(-c2cc(C(F)(F)F)nc(N3CCOCC3)n2)c1`, 25.1 µM (active); with `CNc1ncncc1-c1ccc(C(=O)N(C)C)cc1`, 25.1 µM (active).
On the same count and under the same terms, next, `COc1cccc2cc3c(=O)oc4ccccc4c3nc12`: 3.98 µM (active).
As for `COc1ccccc1CNc1ncncc1-c1ccc(C(=O)N(C)C)cc1`, the “activity, negative = inhibition” value was -41.5% (inactive).
With `Cc1ccsc1/C=C1/SC(=O)N(CC(=O)N2CCOCC2)C1=O`, the “activity, negative = inhibition” value was -27.3% (inactive).
Take `O=[N+]([O-])c1cccc(/C=N/Nc2cc(Cl)nc(-c3ccccc3)n2)c1`: the half-maximal activity concentration (AC50) is 2 µM (active).
For the molecule `CC(=O)c1c(C(C)=O)c(C)n(NC(=O)c2ccncc2)c1C`, the AC50 is 0.2 µM (active).
Consider `COc1ccccc1CNc1ccnc(-c2cccc(C#N)c2)n1`, for which the AC50 was 3.98 µM (active).
Consider `CN(C)Cc1ccccc1-c1cc(-n2ccnc2)ncn1`, for which the AC50 was 25.1 µM (active).
